# Rows were chosen to be rich in hits. Some 2% of all compounds tested hit in one or more screens of this group.
# CHT allo act – CHT positive allosteric modulators, primary screen, cell-based, membrane potential dye, choline EC20 | High affinity choline transporter 1 (Homo sapiens), Q9GZV3 | B-score at 10 µM | hit rate 0.49% among 310,000 | CHT-expressing cells; stronger effect = higher value; LV-AA mutant CHT in HEK293 cells;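 active = initial fluorescence not abnormally high and integrated response B-score, plate-corrected, over 3 SD above library mean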
# TAG inh – inhibitors of triacylglycerol accumulation, primary screen, cell-based, uHTS, fluorescence, H9c2 | H9c2 cells, Nile Red lipid (TAG) fluorescence; cells loaded with 200 µM oleic acid | inhibition, % at 12.5 µM | hit rate 0.66% among 230,000 | AID 651582, 2012;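 active = pattern-corrected inhibition of lipid staining of at least 50% with the nuclear-stain viability signal not falling by more than 50%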;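 note: 0% = DMSO wells and 100% = triacsin C control wells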
# Kir21 block – inhibitors of mouse Kir2.1 inward-rectifier potassium channel; HEK293-Kir2.1, FluxOR thallium flux fluorescence; stronger effect = lower value; hit rate 0.85% among 310,000; B-score at 10 µM; Inward rectifier potassium channel 2 (Mus musculus), P35561;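 active = fluorescence ratio B-score at or below minus 3 SD of library scores, with starting-brightness B-score within 2 SD, cut at about -4.2 in these data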;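 note: channel flux triggered by added potassium and thallium sulfate stimulus; B-score of peak minus minimum fluorescence over baseline after thallium stimulus; more negative B-score means stronger Kir2.1 block with less thallium influx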
# Target sequence (P35561 whole entry, looked up): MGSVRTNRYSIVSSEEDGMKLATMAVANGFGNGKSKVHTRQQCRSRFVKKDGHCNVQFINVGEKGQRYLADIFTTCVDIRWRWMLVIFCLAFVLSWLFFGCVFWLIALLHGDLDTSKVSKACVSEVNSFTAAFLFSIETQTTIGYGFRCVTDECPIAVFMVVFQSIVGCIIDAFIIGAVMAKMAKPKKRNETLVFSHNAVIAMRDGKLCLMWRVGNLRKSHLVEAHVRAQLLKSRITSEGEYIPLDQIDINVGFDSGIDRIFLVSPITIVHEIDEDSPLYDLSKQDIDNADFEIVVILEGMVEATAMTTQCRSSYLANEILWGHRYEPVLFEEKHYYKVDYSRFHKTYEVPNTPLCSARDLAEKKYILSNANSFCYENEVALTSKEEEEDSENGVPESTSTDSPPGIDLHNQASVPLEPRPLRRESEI
# CHT inh – inhibitors of human choline transporter CHT; CHT-expressing cells, membrane potential dye, choline response; stronger effect = lower value; High affinity choline transporter 1 (Homo sapiens), Q9GZV3; B-score at 10 µM; hit rate 0.86% among 310,000;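 active = B-score over 3 SD under the library average, and starting fluorescence ratio not unusually high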;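 note: choline stimulus applied at its EC90 after an EC20 pre-addition; B-score computed on integrated fluorescence ratio after choline addition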
# * = called active by the depositor; i = inactive; x = not tested or not shown; ! = repeats disagree.
SMILES,CHT allo act,TAG inh,Kir21 block,CHT inh
Cn1nnnc1Sc1ncnc2scc(-c3ccc(Br)cc3)c12,x,58*,x,x
CN1CCN(C2=Cc3ccccc3Sc3cc(F)c(F)cc32)CC1,i,20,-4.4*,i
CCN(CC)CCNC(=O)C1CCN(S(=O)(=O)c2c(C)noc2/C=C/c2ccccc2F)CC1,i,x,-4.6*,i
O=C(/C=C/c1cccc(Br)c1)NC1CCN(Cc2ccccc2)CC1,i,x,-5.8*,i
CN(C)c1ccc(CN(C(=O)c2ccc(Cl)c([N+](=O)[O-])c2)C2CCS(=O)(=O)C2)cc1 (stereo unspecified),i,11,2.1,i
CCCCCc1cc(=O)oc2c(C(CCN3CCCC(C)C3)c3ccc(OC)cc3)c(OC)cc(OC)c12 (stereo unspecified),i,96*,0.45,i
O=C(NC1CCN(Cc2ccccc2)CC1)c1cccc(Br)c1,i,x,-4.6*,i
COc1cccc(-c2nc(C=O)cs2)c1,i,7,2.1,-5*
O=C(NCc1ccccc1)c1cc(C2COCCN2C(=O)c2ccccc2)on1 (stereo unspecified),x,2,x,x
C=CCn1c(N)c(C(=O)Nc2ccc(C)c(C)c2)c2nc3ccccc3nc21,i,54*,-5.1,i
C=CCc1ccc(OCC(O)CN2CCN(Cc3ccc(Cl)cc3)CC2)c(OC)c1 (stereo unspecified),i,x,-8.3*,i
CC1CCN(CCOCCOc2ccc(Br)cc2Cl)CC1,i,x,-7.6*,i
Clc1ccc2nc(N3CCNCC3)nc(-c3ccccc3)c2c1,i,18,-4.9*,i
CCOc1ccccc1NC(=O)c1ccccc1-c1ccccc1,i,-4,-4.8*,i
Cc1ccc(NCCN(C)C)c2c(=O)c3cc(O)ccc3sc12,x,63*,x,x
CCOc1ccc(C(=O)NCC(=O)OCC(=O)Nc2nnc(-c3ccccc3)o2)cc1,x,-4,x,x
C=CCn1c(Cc2cccs2)nnc1SC/C=C/c1ccccc1,i,x,-15*,i
COc1ccccc1CNC(=O)CN(C)Cc1ccc(SC)cc1,i,x,-5.4*,i
COc1ccccc1OCC(O)Cn1c(=N)n(CCN2CCCCC2)c2ccccc21 (stereo unspecified),i,x,-0.09,i
CC(C)C[C@@H](CN1CCCC1CN1C(=S)NC[C@@H]1Cc1ccc(O)cc1)N1C[C@H](Cc2ccccc2)N(CC2CCCCCC2)C1=S (stereo partly specified),x,74,x,x
COc1cccc(OCC(O)CN2CCC(Cc3ccccc3)CC2)c1 (stereo unspecified),i,7,0.04,i
CC1CCCC(C)N1CC(O)COCc1ccccc1F (stereo unspecified),i,x,-0.46,i
CN1C[C@@H]2[C@@H]3C(=O)N(C)C(=O)[C@@H]3[C@](C)(C1=O)N2C(=O)c1ccc(Br)cc1,x,8,x,x
Cc1ccc(NC(=O)/C(C#N)=C(\N)C(Cl)(Cl)Cl)nc1,i,-2,-3.7,i
CCOc1ccccc1NC(=O)c1ccccc1NC(=O)c1ccco1,i,x,1.4,i
SMILES,CHT allo act,TAG inh,Kir21 block,CHT inh
COc1ccc(N2CCN(CC(O)COCCOc3ccc(Br)cc3)CC2)cc1 (stereo unspecified),i,x,-4.3*,i
COc1cc(CNC(C)c2ccccc2)cc(Cl)c1OCC(=O)Nc1ccccc1 (stereo unspecified),i,19,-9.5*,i
O=C(CSCc1cnn(-c2ccccc2)c1-n1cccc1)NCc1ccccn1,i,-6,-4.4*,i
Cc1noc(C)c1NC(=O)N(C)C[C@@H]1Oc2ncc(Br)cc2C(=O)N([C@@H](C)CO)C[C@@H]1C,x,-3,x,x
Cc1c(Br)c(O)c(Br)c2sc(=O)oc12,i,13,x,-8.2*
COc1ccc(C(CNC(=O)C(C)c2ccc3cc(OC)ccc3c2)N(C)C)cc1 (stereo unspecified),i,x,-4.9*,i
N#CCCN1CCCc2cc(N=Nc3ccc(C(F)(F)F)cc3)ccc21,i,57*,-0.01,i
CCC(C(=O)OCC(=O)Nc1ccc(F)cc1)c1ccccc1 (stereo unspecified),x,-5,x,x
COc1cc(CC(=O)Nc2ccccc2N2CCCCC2)cc(OC)c1OC,i,-16,-1.4,i
Cc1ccc(NC(=O)CSc2nc3ccccc3c(=O)n2CCCN2CCCCC2)cc1Cl,i,39,-3,i
Cc1cc(C)c2sc(NC(=O)c3ccc([N+](=O)[O-])o3)nc2c1,i,57*,0.95,i
Cc1cccc(OCC(=O)NC(=S)Nc2ccc(S(=O)(=O)NC3CCCCC3)cc2)c1,i,5,0.96,i
N#Cc1ccccc1OCCCN1CCC(Cc2ccccc2)CC1,i,x,-1.8,-9*
Cc1ccc(C2Cc3cc(O)c(O)cc3CN2)cc1 (stereo unspecified),i,38,-7.5*,i
C=CCC(CC(O)COCCC)C(=O)NNC(=S)Nc1ccccc1 (stereo unspecified),i,-39,1.3,i
OC(COc1ccc2cc(Br)ccc2c1)CN1CCCC1 (stereo unspecified),i,x,-6.8*,i
CC(C)OC(=O)c1ccccc1C(=O)c1ccc(N)c([N+](=O)[O-])c1,i,4,-5.3*,i
O=[N+]([O-])c1ccc(Sc2nccn2Cc2ccccc2)cc1,i,x,-5*,i
CCCCc1nc2cc(C(=O)N3CCN(c4cnccn4)CC3)ccc2o1,i,x,-0.53,-9.7*
Cc1n[nH]c(C)c1N1C(=O)c2cccc3c(Br)ccc(c23)C1=O,i,x,0.11,-7.4*
Cc1cccc(CCNC(=O)c2cccc(NC3=NC4CS(=O)(=O)CC4S3)c2)c1 (stereo unspecified),i,-7,-0.2,i
COc1ccc(Br)cc1CN(C)CC(=O)NCCc1ccccc1,i,-11,-5.5*,i
COc1ccc(-n2nnnc2SCC(=O)NCCc2ccccc2)cc1OC,i,-11,-1.6,i
Cc1cc(C)c2c(=N)c3ccccc3n(CCCCCCCCn3c4ccccc4c(=N)c4c(C)cc(C)nc43)c2n1,x,53*,x,x
CCc1ccc(C2C(C#N)=C(N)C(C#N)(C#N)C3=CCC(C(C)(C)C)CC32)cc1 (stereo unspecified),i,-1,-6.6*,i
SMILES,CHT allo act,TAG inh,Kir21 block,CHT inh
O=C(NN=C1CCCCCCC1)c1ccc2ccccc2n1,i,2,-0.08,i
C/C=C/c1ccc(OCC(O)CN(C)Cc2ccc(SC)cc2)c(OC)c1 (stereo unspecified),i,x,-11*,i
CC(=O)c1ccccc1NC(=O)COC(=O)/C(=C/c1ccccc1)n1nnnc1C,i,-9,-2.6,i
COc1ccc(C(=O)CN2CCN(CCN3C(=O)c4cccc5cccc(c45)C3=O)CC2)cc1,i,0,0.03,i
Cc1nc(C/C(=N\N)c2ccc(O)cc2O)cs1,i,92,0.35,i
Cc1ccc(-n2nc3cc(C)c(N)cc3n2)cc1,i,13,1.2,i
CCOc1cc2[nH]c(=O)n(CCc3ccc(OC)c(OC)c3)c(=O)c2cc1OCC,i,59*,0.89,i
Cn1nc(C(=O)Nc2cc(Cl)ccc2N2CCCC2)c2ccccc2c1=O,x,5,x,x
Cc1ccc(C(=O)N2CCn3c(C)ccc3C2C)cc1 (stereo unspecified),i,-11,0.84,i
CN(C)CCCOC(=O)c1sc2ccccc2c1Cl,i,5,-7.3*,i
COc1ccc(NC2CCCN(C(=O)CCn3cccn3)C2)cc1 (stereo unspecified),i,9,0,i
CC(C)n1nnnc1C(c1ccc(F)cc1)N1CCN(C2CCCC2)CC1 (stereo unspecified),x,3,-0.28,x

# Screens deposited in PubChem by several laboratories.
